Screening results deposited in PubChem BioAssay by several laboratories.
ERa coact pot: enhances coactivator binding to human estrogen receptor alpha; coactivator binding (% of control), % at 25.6 µM; 86,000 tested, 1.3% active; P03372; TR-FRET ERalpha-LBD/SRC-Cy5 coactivator binding, 2 h; 100 = basal binding, no effect; AID 639; in the data active = activity above about 200%;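 also: binding measured in presence of low estradiol as agonist stimulus; 0% = peptide alone without receptor and 100% = receptor with peptide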
Target sequence (P03372 whole entry, looked up, the tested form may be a part): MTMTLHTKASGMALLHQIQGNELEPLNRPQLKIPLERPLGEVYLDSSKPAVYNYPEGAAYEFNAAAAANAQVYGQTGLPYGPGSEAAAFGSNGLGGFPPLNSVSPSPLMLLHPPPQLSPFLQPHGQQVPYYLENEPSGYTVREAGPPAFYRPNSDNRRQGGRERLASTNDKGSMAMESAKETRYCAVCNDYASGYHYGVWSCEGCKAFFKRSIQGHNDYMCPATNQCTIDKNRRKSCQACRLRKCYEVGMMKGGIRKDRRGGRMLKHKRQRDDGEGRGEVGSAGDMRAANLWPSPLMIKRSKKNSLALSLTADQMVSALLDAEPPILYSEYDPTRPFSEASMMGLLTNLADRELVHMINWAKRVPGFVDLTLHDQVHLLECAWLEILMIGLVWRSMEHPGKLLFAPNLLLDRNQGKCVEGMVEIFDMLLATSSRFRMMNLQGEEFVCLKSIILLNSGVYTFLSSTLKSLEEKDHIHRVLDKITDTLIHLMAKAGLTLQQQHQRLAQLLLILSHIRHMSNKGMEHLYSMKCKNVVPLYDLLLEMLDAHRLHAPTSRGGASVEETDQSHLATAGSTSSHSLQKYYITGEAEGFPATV
ERa coact inh: ER-alpha (human) coactivator binding inhibition. P03372. TR-FRET ER-alpha LBD / SRC-1 peptide, estradiol-bound. inhibition, % at 25.6 µM. 86,000 tested, 1.7% active; in the data active = inhibition above about 50%;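 also: 0% = receptor plus peptide control and 100% = peptide only without receptor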
ERb coact inh: blocks coactivator binding to human estrogen receptor beta; 86,000 tested, 1.3% active; TR-FRET ER-beta LBD / SRC1-Cy5 peptide binding; receptor agonist-loaded with 1 µM estradiol; inhibition, % at 25.6 µM;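 active = compounds whose percent inhibition of the receptor-coactivator binding signal exceeds about 50% in the single-dose screen, limit read from the data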;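 also: 0% = receptor plus peptide wells without compound and 100% = peptide-only wells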
Candida biofilm: kills Candida albicans biofilms | 85,000 tested, 0.14% active | C. albicans biofilm + clotrimazole, Alamar Blue | inhibition, % at 6 µM | AID 834;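 active = inhibition above 20%; inactive = inhibition below 20%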;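 also: preformed 24 hr biofilms exposed to compound for 48 hr; 0% = biofilm without compound and 100% = blank killed by clotrimazole plus chlorhexidine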
Smad3 inh: Smad3 (human) transcription factor binding inhibition | P84022 | TR-FRET Smad3/Dy647-FoxH1 peptide binding, europium anti-His | inhibition, % at 25 µM | 88,000 tested, 0.29% active;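 active = compounds that reduce the energy-transfer binding signal between the protein and its labelled peptide by more than half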;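 also: 0% = Smad3 plus labelled peptide maximal FRET and 100% = peptide-only background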
The depositor's hits bear a star; [ ] = remark or other dose. Rows were chosen to be rich in hits. Some 3.8% of all compounds tested hit in one or more screens of this group.

What do the screens show for `Cc1c(C)c(C)c(CC2(C)CSC2)c(CC2(C)CSC2)c1C`?
Smad3 inh: 5

How did CC(C)[C@]1(Cl)CC[C@H]2[C@]3(C)CCC[C@@](C)(C(=O)O)[C@H]3C[C@@H](Cl)[C@]2(Cl)[C@H]1Cl do in these assays?
Smad3 inh: 37

Results for COc1ccc2c(Cc3c4ccccc4cc4ccccc34)cncc2c1O ?
Smad3 inh: 22

What do the screens show for `O=C(O)c1cc2sccc2s1`?
ERa coact pot: 107; ERa coact inh: 1; ERb coact inh: 59*; Candida biofilm: 8; Smad3 inh: 0

What do the screens show for `O=C(Nc1nc(-c2ccc(Cl)cc2)cs1)c1cccnc1`?
ERa coact pot: 121; ERa coact inh: 11; ERb coact inh: -9; Candida biofilm: 5; Smad3 inh: -31

How did CCn1cc(C(=O)Nc2ccc(-n3cnnn3)c(OC)c2)c(=O)c2ccc(C)nc21 do in these assays?
ERa coact pot: 337*[fluorescence artefact?]; ERa coact inh: -46; ERb coact inh: -1; Candida biofilm: 9; Smad3 inh: 3

What do the screens show for `Cc1cc(C)c(C)c(S(=O)(=O)NCc2ccc(C(=O)N3CCCCC3)cc2)c1C`?
ERa coact pot: 103; ERa coact inh: 1; ERb coact inh: -3; Candida biofilm: 2; Smad3 inh: 8

What do the screens show for `COc1ccc2c(=O)c3c(=O)n(Cc4ccco4)c(-c4ccco4)nc3oc2c1`?
ERa coact pot: 49; ERa coact inh: 75*[fluorescence artefact?]; ERb coact inh: 60*; Candida biofilm: -1; Smad3 inh: 15

What do the screens show for `COc1ccccc1-c1nc2s/c(=C\c3cccs3)c(=O)n2n1`?
ERa coact pot: 43; ERa coact inh: 67*[fluorescence artefact?]; ERb coact inh: 39; Candida biofilm: -2; Smad3 inh: 7

What do the screens show for `CS(=O)(=O)N1CCN(c2ccccc2NC(=O)Cc2ccc(Cl)cc2)CC1`?
ERa coact pot: 948*[fluorescence artefact?]; ERa coact inh: -5; ERb coact inh: 1; Candida biofilm: 9; Smad3 inh: -7

Results for C/C(N)=C(/C#N)C(=O)CSc1nnc(NC(C)C)s1 ?
ERa coact pot: 1; ERa coact inh: 97*[fluorescence artefact?]; ERb coact inh: 99*[fluorescence artefact?]; Candida biofilm: 4; Smad3 inh: 17

Results for O=C(O)[C@@H]1[C@H](C(=O)Nc2ncccn2)[C@@H]2C=C[C@H]1O2 ?
Smad3 inh: -1

What do the screens show for `Cn1c(=O)c2nc(-c3ccc(Cl)cc3Cl)oc2c2ccccc21`?
ERa coact pot: 132; ERa coact inh: 59*[fluorescence artefact?]; ERb coact inh: 45; Candida biofilm: 3; Smad3 inh: 10

How did O=[N+]([O-])c1ccc(/C=N/Nc2nc(N3CCCCCC3)nc(N3CCCCCC3)n2)o1 do in these assays?
ERa coact pot: 80; ERa coact inh: 14; ERb coact inh: 96*[fluorescence artefact?]; Candida biofilm: 8; Smad3 inh: 14

What do the screens show for `CN(CC(=O)O)Cc1c[nH]c2ccccc12`?
Smad3 inh: -8

What do the screens show for `O=C(O)CC12C[C@@H]3C[C@@H](CC(O)(C3)C1)C2`?
Smad3 inh: 2

How did O=c1c(C(c2ccccc2)c2c(O)sc3ccccc3c2=O)c(O)sc2ccccc12 do in these assays?
ERa coact pot: 119; ERa coact inh: 81*[fluorescence artefact?]; ERb coact inh: 29; Candida biofilm: 5; Smad3 inh: 17

What do the screens show for `CCCCCn1c(=O)[nH]c2cc(C(=O)NCc3ccc4c(c3)OCO4)ccc2c1=O`?
ERa coact pot: 141; ERa coact inh: 61*[fluorescence artefact?]; ERb coact inh: 49; Candida biofilm: -5; Smad3 inh: -10

How did COC(=O)c1ccccc1NC(=O)c1ccc(Cn2cc(Cl)cn2)o1 do in these assays?
ERa coact pot: 75; ERa coact inh: 17; ERb coact inh: 2; Candida biofilm: 6; Smad3 inh: 2

What do the screens show for `O=c1/c(=C/c2ccco2)sc2nc(-c3ccccc3Br)nn12`?
ERa coact pot: 74; ERa coact inh: 59*[fluorescence artefact?]; ERb coact inh: 62*[fluorescence artefact?]; Candida biofilm: -3; Smad3 inh: -10

How did Cc1conc1NC(c1cccs1)c1ccc2cccnc2c1O (centres undefined) do in these assays?
ERa coact pot: 66; ERa coact inh: 57*[fluorescence artefact?]; ERb coact inh: 46; Candida biofilm: 16; Smad3 inh: 0

How did O=C(O)c1c(Cl)c(Cl)c(Cl)c(Cl)c1C(=O)Nc1ccc2cn[nH]c2c1 do in these assays?
Smad3 inh: -3

Results for CN(C)CCCNCCCCNC(=O)/C=N/O ?
ERa coact pot: 101; ERa coact inh: -16; ERb coact inh: 0; Candida biofilm: -1; Smad3 inh: -4

How did CCOC(=O)C1CCN(C(=O)C2CCN(c3nc4ccc(OC)cc4s3)CC2)CC1 do in these assays?
ERa coact pot: 105; ERa coact inh: -6; ERb coact inh: 91*[fluorescence artefact?]; Candida biofilm: 7; Smad3 inh: -4
